# Bioassay records (PubChem)
# MITF primary: MITF inhibitors, primary screen, biochemical, AlphaScreen, human; AID 1259374, 2018; Microphthalmia-associated transcription factor (Homo sapiens), O75030; 650,000 tested, 0.91% active; inhibition, % at 2.6 µM; AlphaScreen MITF homodimerization, bead proximity signal; in the data active means inhibition above about 50%
# FBW7 activator: FBW7 E3 ligase activators, primary screen, biochemical, AlphaScreen, human; F-box/WD repeat-containing protein 7 (Homo sapiens), Q969H0; AlphaScreen FBW7–phospho-cyclin E peptide binding, activator screen; normalized activity (activation), % at 26.1 µM; 650,000 tested, 0.13% active; AID 1259310, 2017; in the data active means normalized activity above about 1.9%;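 further: purified mutant Fbw7 with reduced substrate affinity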
# Target sequence (Q969H0 whole entry, looked up): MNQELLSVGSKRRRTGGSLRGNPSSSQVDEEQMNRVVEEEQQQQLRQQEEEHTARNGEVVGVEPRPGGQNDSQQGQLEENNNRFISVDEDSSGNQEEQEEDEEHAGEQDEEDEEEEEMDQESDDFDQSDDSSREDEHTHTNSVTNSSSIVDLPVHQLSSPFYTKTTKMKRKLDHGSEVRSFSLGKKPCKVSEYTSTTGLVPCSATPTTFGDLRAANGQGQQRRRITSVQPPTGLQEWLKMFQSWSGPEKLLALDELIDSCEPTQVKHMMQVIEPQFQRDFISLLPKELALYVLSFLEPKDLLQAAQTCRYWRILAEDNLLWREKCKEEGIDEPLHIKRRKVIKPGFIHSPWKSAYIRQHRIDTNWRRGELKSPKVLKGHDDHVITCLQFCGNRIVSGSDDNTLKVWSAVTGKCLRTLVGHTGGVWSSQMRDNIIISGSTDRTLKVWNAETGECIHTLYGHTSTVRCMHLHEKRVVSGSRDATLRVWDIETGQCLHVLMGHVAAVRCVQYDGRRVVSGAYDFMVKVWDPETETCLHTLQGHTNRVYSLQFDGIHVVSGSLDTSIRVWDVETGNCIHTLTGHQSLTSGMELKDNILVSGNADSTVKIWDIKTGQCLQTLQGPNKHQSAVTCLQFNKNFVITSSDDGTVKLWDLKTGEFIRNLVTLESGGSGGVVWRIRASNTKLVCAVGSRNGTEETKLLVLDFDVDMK
# GPR151 activ: activators of human GPR151, primary screen, cell-based, PathHunter beta-arrestin, luminescence. activation, % at 11.2 µM. PathHunter beta-arrestin GPR151 cells. G-protein coupled receptor 151 (Homo sapiens), Q8TDV0. 650,000 tested, 1% active; in the data active means activation above about 4.9%
# TEAD-YAP block: TEAD-YAP interaction inhibition, primary screen, TEAD-YAP interaction inhibitor project, luminescence, HEK-TIYL cells. TEAD-Gal4/YAP UAS-luciferase luminescence. inhibition, % at 9.12 µM. 640,000 tested, 1.4% active; in the data active means inhibition above about 32%
# MITF confirm: MITF inhibitors, retest of hits, confirmation, biochemical, AlphaScreen, triplicate; AID 1259372, 2018; shares compounds with MITF primary; 4,700 tested, 16% active; inhibition, % at 2.6 µM; AlphaScreen MITF homodimerization, biotin/His-MITF beads;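 active means inhibition above a cutoff derived from the DMSO control wells, cut at about 28% in these data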;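 further: inhibitors lower the bead chemiluminescence by keeping MITF from dimerizing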
# AS interf ctr: AlphaScreen optical interference compounds, counter-screen for MITF inhibitor project, biochemical, triplicate; shares compounds with MITF primary; LysRS AlphaScreen counterscreen, signal interference; inhibition, % at 2.6 µM; 4,700 tested, 7.6% active; AID 1259376, 2018;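 active means inhibition above a cutoff derived from the DMSO control wells, cut at about 30% in these data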
# Numbers stand for hits; - = inactive; . = not tested or not shown. An excerpt weighted towards active compounds, which were near 3.5% of everything screened.
SMILES,MITF primary,FBW7 activator,GPR151 activ,TEAD-YAP block,MITF confirm,AS interf ctr
COc1cc(Nc2nc(N3CCC(N4CCOCC4)CC3)nc3c2ncn3-c2ccsc2)cc(OC)c1OC,-,-,-,-,.,.
C=CCNCCOCCOc1c(C)cccc1C(C)(C)C,68,-,-,-,-,-
O=C(COc1ccc(Br)cc1)NCc1nc(-c2ccc(Cl)cc2)no1,56.3,-,-,-,-,-
CCOCCOC(=O)c1ccc(NC(=O)COc2ccc(OC)cc2)cc1,-,-,-,-,.,.
COc1ccc(N2C(=O)C3CCCCC3C2=O)cc1NC(=O)c1ccc(Cl)cc1Cl (stereo unspecified),76,-,-,-,-,-
O=C(COc1ccc(Br)cc1)NNC(=O)C1COc2ccccc2O1 (stereo unspecified),-,-,-,-,.,.
Cc1ccccc1NC(=O)COc1ccccc1C=O,-,-,-,-,.,.
CCOc1cc(C#N)c(NC(=O)c2cc([N+](=O)[O-])ccc2N2CCOCC2)cc1OCC,67,-,-,-,-,-
CC(C)CCN1C(=O)C2C(C(=O)Nc3ccc(Cl)cc3)C3C=CC2(O3)C1C(=O)NC1CCCCC1 (stereo unspecified),-,-,-,-,.,.
COc1ccccc1C(=O)Nc1cc(C(=O)c2ccccc2)ccc1N1CCOCC1,-,-,-,-,.,.
CC(=O)Nc1ccc(NC(=O)CN(c2ccc(C(C)C)cc2)S(C)(=O)=O)cc1,-,-,-,-,.,.
CC(=O)c1ccc(NC(=O)CC(C)c2ccccc2)cc1 (stereo unspecified),-,-,-,-,.,.
O=C1CN(C(=O)c2ccc(Nc3ccccc3)c([N+](=O)[O-])c2)c2ccccc2N1,-,-,-,-,.,.
COc1cccc(CN2CCN(S(=O)(=O)c3ccccc3[N+](=O)[O-])CC2)c1OC,53,-,-,-,-,-
COc1ccc(OC)c(NC(=O)c2ccc(Cl)cc2Cl)c1,-,-,-,-,.,.
COc1ccc(Br)cc1CN1CCN(Cc2cccn2C)CC1,66.8,-,-,-,-,-
O=C(C1CCCN(Cc2cccnc2)C1)N1CCCCC1 (stereo unspecified),103.5,-,-,-,-,-
Cc1c(CN2CCN(C3CCN(C(C)C)CC3)C(CCO)C2)cnn1C (stereo unspecified),84,-,-,-,-,-
Nc1ncc(-c2ccco2)nc1N1CCC(C(=O)O)CC1,73,-,-,-,-,-
CCc1ccc(NC(=O)c2sc3nc(N)c(C#N)c(-c4ccc(OC)c(OC)c4)c3c2N)cc1,-,-,-,-,.,.
COc1cc(Nc2nc(NCCO)c3[nH]cnc3n2)cc(OC)c1OC,-,-,-,-,.,.
COc1ccccc1-c1ccc(SCC(=O)Nc2cccc([N+](=O)[O-])c2)nn1,-,-,-,-,.,.
Cc1ccc(N2CCN(C(=O)c3ccc4c(c3)NC(=O)c3ccccc3S4)CC2C)cc1 (stereo unspecified),-,-,-,-,.,.
O=C(Nc1ccc([N+](=O)[O-])cc1)OCc1ccccc1,-,-,-,-,.,.
Cc1cc(N)n(-c2ccccc2C(F)(F)F)n1,-,-,-,-,.,.
SMILES,MITF primary,FBW7 activator,GPR151 activ,TEAD-YAP block,MITF confirm,AS interf ctr
CCOC(=O)c1c(C)c(C(=O)NCCc2ccccc2OC)c(C)n1C,55,-,-,-,-,-
COc1ccc(OC)c(CN2CCN(Cc3ccccc3[N+](=O)[O-])CC2)c1,77,-,-,-,-,-
O=C(NC(=S)Nc1ccc2[nH]c(=O)[nH]c2c1)c1ccccc1Cl,99,-,-,-,-,-
Cc1nc2ccccn2c1C(=O)Nc1ccccc1,-,-,-,-,.,.
CCCOc1ccc(/C=N/NC(=O)c2n[nH]c(=O)c3ccccc23)cc1OC,-,-,-,-,.,.
CCN1CCN(CCCNC(=O)COc2ccc3c(c2)C(=O)CC(C)(C)O3)CC1,57,-,-,-,-,-
CCC(C)NCCCOc1ccc(Br)cc1C (stereo unspecified),57,-,-,-,-,-
O=C(O)C1CCN(c2ncc(-c3ccc(Cl)cc3)cn2)CC1,60.7,-,-,-,-,-
CCN(CC)C(=O)CN1CCN(c2ncccn2)CC1,56,-,-,-,-,-
COc1cc(CNC2CCN(Cc3ccccc3)CC2)cc(OC)c1,-,-,-,-,.,.
CCC(C)c1ccccc1OCCCNCCN (stereo unspecified),-,-,-,-,.,.
Cc1cccc(OCC(O)CNCCCn2ccnc2)c1 (stereo unspecified),65,-,-,-,-,-
Cc1ccc(NC(=O)CCC2COc3ccccc3O2)cc1C (stereo unspecified),-,-,-,-,.,.
c1ccc(Nc2nc(Nc3ccc(N4CCOCC4)cc3)nc3c2ncn3-c2ccsc2)cc1,-,-,-,-,.,.
O=C(CN1CCOCC1)Nc1ccccc1N1CCCCCC1,69,-,-,-,-,-
COc1ccccc1NC(=O)CCCc1nc(-c2ccc(C)cc2)no1,-,-,-,-,.,.
Cc1cc(C)n(CCNC2CCN(c3ccc(C(=O)NC(C)c4ccccc4)cc3)CC2)n1 (stereo unspecified),90.8,-,-,-,-,-
CCN1CCN(CCCOc2ccc(C)cc2Br)CC1,63,-,-,-,-,-
O=[N+]([O-])c1ccccc1S(=O)(=O)N1CCN(Cc2ccncc2)CC1,76,-,-,-,-,-
O=C1CCC(CCNCc2ccc(F)cc2)N1CC1(c2ccccc2)CCOCC1 (stereo unspecified),51,-,-,-,-,-
CCc1ccc(CN2CCN(C(=O)c3ccco3)CC2)cc1,51,-,-,-,-,-
O=C(c1csc(-c2cc3ccccc3[nH]2)n1)N1CCOCC1,-,-,-,-,.,.
c1ccc(-c2ccc(C3=NN(c4ccccc4)C(c4ccccc4)C3)cc2)cc1 (stereo unspecified),-,-,-,-,.,.
CCN(c1ccccc1)c1c([N+](=O)[O-])ccc2nonc12,66.0,-,-,-,59.4,54.5
CCOC(=O)C1=CN(C)C=C(C(=O)OCC)C1c1cc(Br)c(O)c(OCC)c1,-,-,-,-,.,.
Cc1ccc(/C=N/NC(=O)c2cc(-c3ccccc3)n[nH]2)c(O)c1,-,-,-,-,.,.
Brc1cccc(CN2CCN(Cc3ccco3)CC2)c1,81,-,-,-,-,-
COC(=O)c1ccc(/C=N/NC(=O)C2COc3ccccc3O2)cc1 (stereo unspecified),-,-,-,-,.,.
CCOc1ccc(Nc2nc(N3CCN(C)CC3)c3ccccc3n2)cc1,-,-,-,-,.,.
